We go through seven sequences from publication PMC7862700, “An all-to-all approach to the identification of sequence-specific readers for epigenetic DNA modifications on cytosine”.

Holding throughout (experiment): DAPPL (digital affinity profiling via proximity ligation, sequencing); 10 mM Tris-HCl pH 7.5, 50 mM NaCl, 1 mM DTT, 4% glycerol, room temperature, 30 min; GST-TFs on glutathione beads, 16-mer random dsDNA library, 0.1% formaldehyde crosslink after washing; high values mean tight binding
Holding throughout (details): protein: recombinant; tags: N-terminal GST; dsDNA, one strand shown

The target in one test is T1, FLI1 (Homo sapiens, UniProt Q01543 1-452).
T1 sequence: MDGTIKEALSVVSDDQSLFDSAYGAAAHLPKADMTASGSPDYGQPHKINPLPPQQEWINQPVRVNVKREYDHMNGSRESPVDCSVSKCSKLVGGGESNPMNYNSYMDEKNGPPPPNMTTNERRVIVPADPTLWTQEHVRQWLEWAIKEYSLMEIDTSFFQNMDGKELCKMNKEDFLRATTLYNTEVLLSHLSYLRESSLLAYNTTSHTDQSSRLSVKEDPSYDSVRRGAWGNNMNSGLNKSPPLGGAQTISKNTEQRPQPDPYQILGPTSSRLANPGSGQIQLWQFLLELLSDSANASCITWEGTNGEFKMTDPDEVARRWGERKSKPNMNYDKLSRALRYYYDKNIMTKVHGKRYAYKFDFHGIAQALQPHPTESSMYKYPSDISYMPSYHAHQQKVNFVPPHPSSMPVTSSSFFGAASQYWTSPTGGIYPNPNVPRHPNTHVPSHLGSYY
In short, it runs like this:
(§1)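 Pools were built from human transcription factors expressed in yeast as GST fusions, captured on glutathione beads and DNA-barcoded, along with a tag-only sample. Incubation with 200 nmole of a 16-mer random double-stranded DNA library lasted 30 min at room temperature in Tris/NaCl/DTT/glycerol buffer, and was followed by washing, 0.1% formaldehyde crosslinking, proximity ligation, PCR amplification and Illumina NextSeq500 sequencing. Binding signal is the quotient of each hexamer's read frequency for a factor and its frequency for the tag-only sample.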

The target of the next test is T2, ELK1 (Homo sapiens, UniProt P19419 1-428).
T2 sequence: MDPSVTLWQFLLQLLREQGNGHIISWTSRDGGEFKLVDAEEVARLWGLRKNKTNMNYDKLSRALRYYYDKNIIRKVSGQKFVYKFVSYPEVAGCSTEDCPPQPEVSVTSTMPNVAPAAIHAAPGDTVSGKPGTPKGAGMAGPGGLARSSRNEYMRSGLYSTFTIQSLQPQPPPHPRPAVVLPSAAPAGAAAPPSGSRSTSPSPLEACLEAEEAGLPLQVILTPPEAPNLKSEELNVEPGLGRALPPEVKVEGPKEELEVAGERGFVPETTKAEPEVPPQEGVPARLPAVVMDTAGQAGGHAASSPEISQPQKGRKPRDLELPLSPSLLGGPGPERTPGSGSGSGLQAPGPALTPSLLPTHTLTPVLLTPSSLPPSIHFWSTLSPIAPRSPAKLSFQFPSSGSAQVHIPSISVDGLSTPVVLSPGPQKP
In short, it runs like this:
as §1

The target of another test is T3, GABPA (Homo sapiens, UniProt Q06546 1-454).
T3 sequence: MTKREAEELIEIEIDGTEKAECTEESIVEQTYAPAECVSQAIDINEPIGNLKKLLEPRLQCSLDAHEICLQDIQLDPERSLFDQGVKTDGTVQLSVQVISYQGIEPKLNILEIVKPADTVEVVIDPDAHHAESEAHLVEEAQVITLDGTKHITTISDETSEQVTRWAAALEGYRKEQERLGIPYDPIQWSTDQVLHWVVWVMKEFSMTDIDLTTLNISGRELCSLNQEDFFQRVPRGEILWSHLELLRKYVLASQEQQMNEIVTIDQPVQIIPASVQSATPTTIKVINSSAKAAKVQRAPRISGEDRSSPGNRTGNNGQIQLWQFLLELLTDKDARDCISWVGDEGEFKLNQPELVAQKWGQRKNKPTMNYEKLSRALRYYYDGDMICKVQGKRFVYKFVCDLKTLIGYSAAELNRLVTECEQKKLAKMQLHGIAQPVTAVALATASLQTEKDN
In a few lines: as §1

Another test deals with T4, ERG (Homo sapiens, UniProt P11308 1-479).
T4 sequence: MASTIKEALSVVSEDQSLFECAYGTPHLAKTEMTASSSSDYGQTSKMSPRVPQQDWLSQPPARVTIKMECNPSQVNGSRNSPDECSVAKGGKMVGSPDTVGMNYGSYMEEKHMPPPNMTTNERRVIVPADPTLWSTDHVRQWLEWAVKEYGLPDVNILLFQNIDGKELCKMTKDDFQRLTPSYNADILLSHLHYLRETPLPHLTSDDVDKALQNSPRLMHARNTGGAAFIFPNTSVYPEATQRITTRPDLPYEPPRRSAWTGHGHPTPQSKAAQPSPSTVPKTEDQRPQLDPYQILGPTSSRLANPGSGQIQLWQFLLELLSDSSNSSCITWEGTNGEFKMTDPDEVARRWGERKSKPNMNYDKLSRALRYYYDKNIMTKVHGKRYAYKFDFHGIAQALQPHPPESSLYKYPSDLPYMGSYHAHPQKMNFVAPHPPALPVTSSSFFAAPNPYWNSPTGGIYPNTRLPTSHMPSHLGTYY
In short, it runs like this: as §1

In the next test the target is ELF1 (Homo sapiens, UniProt P32519 1-619). In a few lines:
as §1

Another test concerns the target T5, EHF (Homo sapiens, UniProt Q9NZC4 1-300).
T5 sequence: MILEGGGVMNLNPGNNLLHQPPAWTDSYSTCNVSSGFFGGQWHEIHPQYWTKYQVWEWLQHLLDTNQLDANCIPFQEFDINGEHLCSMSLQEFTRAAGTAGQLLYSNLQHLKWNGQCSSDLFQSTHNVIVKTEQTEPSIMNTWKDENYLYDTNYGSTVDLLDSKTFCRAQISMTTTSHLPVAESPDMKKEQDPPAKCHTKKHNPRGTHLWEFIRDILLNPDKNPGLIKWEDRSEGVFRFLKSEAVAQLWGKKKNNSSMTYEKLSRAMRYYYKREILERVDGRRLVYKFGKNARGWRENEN
In short, it runs like this:
as §1

The next test has as its target SPI1 (Homo sapiens, UniProt P17947 1-270). In short, it runs like this: as §1
The target in a further test is SPIB (Homo sapiens, UniProt Q01892 1-262). In a few lines: as §1
Sequence of SPIB (Q01892 whole entry): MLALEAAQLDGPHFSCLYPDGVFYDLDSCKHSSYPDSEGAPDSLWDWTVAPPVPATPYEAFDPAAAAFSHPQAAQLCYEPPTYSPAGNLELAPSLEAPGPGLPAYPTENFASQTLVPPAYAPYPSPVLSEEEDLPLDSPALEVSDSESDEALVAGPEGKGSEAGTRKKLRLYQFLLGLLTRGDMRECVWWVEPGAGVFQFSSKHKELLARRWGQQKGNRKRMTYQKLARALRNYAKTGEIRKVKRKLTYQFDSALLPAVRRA
For another test, the target named is T6, ELK3 (Homo sapiens, UniProt P41970 1-407).
T6 sequence: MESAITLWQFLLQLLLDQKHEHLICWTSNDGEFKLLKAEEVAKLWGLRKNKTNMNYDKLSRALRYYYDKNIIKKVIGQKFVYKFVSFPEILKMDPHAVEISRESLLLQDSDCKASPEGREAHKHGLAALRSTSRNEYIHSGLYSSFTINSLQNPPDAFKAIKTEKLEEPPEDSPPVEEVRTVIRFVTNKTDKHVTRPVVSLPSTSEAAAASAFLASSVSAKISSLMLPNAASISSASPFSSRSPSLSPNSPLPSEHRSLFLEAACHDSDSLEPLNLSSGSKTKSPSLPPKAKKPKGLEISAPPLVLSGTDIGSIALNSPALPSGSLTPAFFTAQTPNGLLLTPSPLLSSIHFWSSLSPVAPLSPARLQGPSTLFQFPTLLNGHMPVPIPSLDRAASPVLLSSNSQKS
In a few lines:
as §1

Sequence of ELF1 (P32519 whole entry): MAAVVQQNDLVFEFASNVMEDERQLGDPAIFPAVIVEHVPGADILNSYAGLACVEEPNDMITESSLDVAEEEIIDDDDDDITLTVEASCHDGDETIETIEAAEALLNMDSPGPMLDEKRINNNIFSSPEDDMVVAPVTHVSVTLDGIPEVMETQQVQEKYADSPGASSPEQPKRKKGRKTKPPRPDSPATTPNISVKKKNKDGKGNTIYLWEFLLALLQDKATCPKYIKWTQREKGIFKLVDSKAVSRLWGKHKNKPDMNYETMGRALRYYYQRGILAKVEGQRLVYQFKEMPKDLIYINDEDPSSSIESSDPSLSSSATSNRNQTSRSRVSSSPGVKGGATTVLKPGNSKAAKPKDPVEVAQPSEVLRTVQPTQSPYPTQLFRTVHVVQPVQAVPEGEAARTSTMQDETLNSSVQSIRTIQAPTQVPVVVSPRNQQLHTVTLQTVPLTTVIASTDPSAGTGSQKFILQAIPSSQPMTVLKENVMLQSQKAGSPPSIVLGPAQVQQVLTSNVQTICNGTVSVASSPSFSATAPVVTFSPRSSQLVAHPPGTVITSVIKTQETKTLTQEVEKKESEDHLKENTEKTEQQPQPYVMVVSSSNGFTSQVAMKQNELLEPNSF

For the sequence GAACTA, the binding signal is 1.39 fold enrichment (6-mer frequency, TF over GST control) with FLI1; 1.39 fold enrichment (6-mer frequency, TF over GST control) with ELK1; 1.34 fold enrichment (6-mer frequency, TF over GST control) with GABPA; 1.32 fold enrichment (6-mer frequency, TF over GST control) in the test with ERG; 1.3 fold enrichment (6-mer frequency, TF over GST control) with ELF1; 1.37 fold enrichment (6-mer frequency, TF over GST control) in the test with EHF. Also, the binding signal in the test with SPI1 was 1.41 fold enrichment (6-mer frequency, TF over GST control); with SPIB it was 1.32 fold enrichment (6-mer frequency, TF over GST control); with ELK3, 1.37 fold enrichment (6-mer frequency, TF over GST control).

For the sequence TTACTT, the binding signal was 1.44 fold enrichment (6-mer frequency, TF over GST control) in the test with FLI1; 1.53 fold enrichment (6-mer frequency, TF over GST control) in the test with ELK1; 1.44 fold enrichment (6-mer frequency, TF over GST control) with GABPA; 1.44 fold enrichment (6-mer frequency, TF over GST control) in the test with ERG; 1.53 fold enrichment (6-mer frequency, TF over GST control) with ELF1; 1.58 fold enrichment (6-mer frequency, TF over GST control) with EHF. For the same sequence, the binding signal was 1.59 fold enrichment (6-mer frequency, TF over GST control) in the test with SPI1; 1.58 fold enrichment (6-mer frequency, TF over GST control) with SPIB; 1.64 fold enrichment (6-mer frequency, TF over GST control) with ELK3.

On to TTAAAA, for which the binding signal is 1.19 fold enrichment (6-mer frequency, TF over GST control) with FLI1; 1.15 fold enrichment (6-mer frequency, TF over GST control) with ELK1; 1.19 fold enrichment (6-mer frequency, TF over GST control) with GABPA; 1.15 fold enrichment (6-mer frequency, TF over GST control) with ERG; 1.22 fold enrichment (6-mer frequency, TF over GST control) with ELF1; 1.16 fold enrichment (6-mer frequency, TF over GST control) in the test with EHF. The binding signal in the test with SPI1 is 1.33 fold enrichment (6-mer frequency, TF over GST control); with SPIB, 1.23 fold enrichment (6-mer frequency, TF over GST control); with ELK3, 1.22 fold enrichment (6-mer frequency, TF over GST control).

As for GCGATG, the binding signal with FLI1 is 1.2 fold enrichment (6-mer frequency, TF over GST control); in the test with ELK1, 1.48 fold enrichment (6-mer frequency, TF over GST control); with GABPA it was 1.37 fold enrichment (6-mer frequency, TF over GST control); with ERG, 1.23 fold enrichment (6-mer frequency, TF over GST control); with ELF1, 1.31 fold enrichment (6-mer frequency, TF over GST control); in the test with EHF, 1.25 fold enrichment (6-mer frequency, TF over GST control). Moreover, the binding signal with SPI1 is 1.34 fold enrichment (6-mer frequency, TF over GST control); in the test with SPIB, 1.29 fold enrichment (6-mer frequency, TF over GST control); with ELK3 it was 1.31 fold enrichment (6-mer frequency, TF over GST control).

For TGGTTT, the binding signal with FLI1 is 1.6 fold enrichment (6-mer frequency, TF over GST control); with ELK1, 1.44 fold enrichment (6-mer frequency, TF over GST control); in the test with GABPA, 1.55 fold enrichment (6-mer frequency, TF over GST control); with ERG it was 1.51 fold enrichment (6-mer frequency, TF over GST control); with ELF1, 1.58 fold enrichment (6-mer frequency, TF over GST control); with EHF, 1.48 fold enrichment (6-mer frequency, TF over GST control). The binding signal is 1.66 fold enrichment (6-mer frequency, TF over GST control) with SPI1; 1.43 fold enrichment (6-mer frequency, TF over GST control) with SPIB; 1.6 fold enrichment (6-mer frequency, TF over GST control) with ELK3.

For the sequence CACGAT, the binding signal in the test with FLI1 is 1.4 fold enrichment (6-mer frequency, TF over GST control); with ELK1, 1.26 fold enrichment (6-mer frequency, TF over GST control); with GABPA, 1.33 fold enrichment (6-mer frequency, TF over GST control); with ERG, 1.24 fold enrichment (6-mer frequency, TF over GST control); with ELF1, 1.27 fold enrichment (6-mer frequency, TF over GST control); in the test with EHF, 1.32 fold enrichment (6-mer frequency, TF over GST control). Besides, the binding signal with SPI1 was 1.27 fold enrichment (6-mer frequency, TF over GST control); with SPIB it was 1.32 fold enrichment (6-mer frequency, TF over GST control); with ELK3, 1.25 fold enrichment (6-mer frequency, TF over GST control).

For the sequence ACATGC, the binding signal with FLI1 was 1.31 fold enrichment (6-mer frequency, TF over GST control); with ELK1 it was 1.2 fold enrichment (6-mer frequency, TF over GST control); with GABPA it was 1.33 fold enrichment (6-mer frequency, TF over GST control); in the test with ERG, 1.24 fold enrichment (6-mer frequency, TF over GST control); with ELF1 it was 1.36 fold enrichment (6-mer frequency, TF over GST control); in the test with EHF, 1.24 fold enrichment (6-mer frequency, TF over GST control). The binding signal with SPI1 was 1.19 fold enrichment (6-mer frequency, TF over GST control); with SPIB it was 1.2 fold enrichment (6-mer frequency, TF over GST control); with ELK3 it was 1.34 fold enrichment (6-mer frequency, TF over GST control).
